# Assays:
# Test in all cases: DAPPL (digital affinity profiling via proximity ligation, sequencing); 10 mM Tris-HCl pH 7.5, 50 mM NaCl, 1 mM DTT, 4% glycerol, room temperature, 30 min; GST-TFs on glutathione beads, 16-mer random dsDNA library, 0.1% formaldehyde crosslink after washing; high values mean tight binding
# FLI1 = molecular target: T1, FLI1 (Homo sapiens, UniProt Q01543 1-452); details: protein: recombinant; tags: N-terminal GST; dsDNA, one strand shown
# T1 sequence: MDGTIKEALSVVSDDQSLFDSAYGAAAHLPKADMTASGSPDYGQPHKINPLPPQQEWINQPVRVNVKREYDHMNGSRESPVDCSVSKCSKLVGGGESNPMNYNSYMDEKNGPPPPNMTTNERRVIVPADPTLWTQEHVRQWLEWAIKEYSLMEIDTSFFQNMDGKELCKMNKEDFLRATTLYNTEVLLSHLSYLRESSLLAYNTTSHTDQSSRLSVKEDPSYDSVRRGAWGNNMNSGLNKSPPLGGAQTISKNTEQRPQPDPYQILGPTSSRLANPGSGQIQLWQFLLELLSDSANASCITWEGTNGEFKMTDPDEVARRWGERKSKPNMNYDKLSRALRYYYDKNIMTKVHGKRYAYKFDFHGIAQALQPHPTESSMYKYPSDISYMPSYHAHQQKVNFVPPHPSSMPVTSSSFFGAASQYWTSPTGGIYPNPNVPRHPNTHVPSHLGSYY
# Method in brief: (§1)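 In yeast, human transcription factors were expressed with a GST fusion, then pulled down on glutathione beads and given DNA barcodes. Pooled with a tag-only sample, they were exposed to 200 nmole of a 16-mer random double-stranded DNA library (Tris/NaCl/DTT/glycerol buffer, room temperature, 30 min), washed, crosslinked with 0.1% formaldehyde, proximity-ligated using BsaI/T4 ligase for 1 h at 37 °C, PCR-amplified and read on an Illumina NextSeq500. Each hexamer's frequency of reads for a factor, divided by the matching frequency for the tag-only sample, gives the binding signal.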
# ELK1 = molecular target: T2, ELK1 (Homo sapiens, UniProt P19419 1-428); details: protein: recombinant; tags: N-terminal GST; dsDNA, one strand shown
# T2 sequence: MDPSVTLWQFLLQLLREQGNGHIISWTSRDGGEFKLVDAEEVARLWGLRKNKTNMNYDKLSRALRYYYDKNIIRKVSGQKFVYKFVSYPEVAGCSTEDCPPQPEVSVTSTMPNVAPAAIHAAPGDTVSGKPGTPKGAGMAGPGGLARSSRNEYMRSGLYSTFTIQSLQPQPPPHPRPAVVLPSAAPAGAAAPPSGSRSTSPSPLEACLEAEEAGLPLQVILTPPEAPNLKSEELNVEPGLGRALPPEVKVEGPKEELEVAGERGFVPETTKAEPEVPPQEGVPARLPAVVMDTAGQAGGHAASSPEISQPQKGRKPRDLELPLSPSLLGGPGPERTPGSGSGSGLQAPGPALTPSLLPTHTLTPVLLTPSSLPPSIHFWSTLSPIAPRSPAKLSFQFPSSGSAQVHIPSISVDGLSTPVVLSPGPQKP
# Method in brief: as §1
# GABPA = molecular target: T3, GABPA (Homo sapiens, UniProt Q06546 1-454); details: protein: recombinant; tags: N-terminal GST; dsDNA, one strand shown
# T3 sequence: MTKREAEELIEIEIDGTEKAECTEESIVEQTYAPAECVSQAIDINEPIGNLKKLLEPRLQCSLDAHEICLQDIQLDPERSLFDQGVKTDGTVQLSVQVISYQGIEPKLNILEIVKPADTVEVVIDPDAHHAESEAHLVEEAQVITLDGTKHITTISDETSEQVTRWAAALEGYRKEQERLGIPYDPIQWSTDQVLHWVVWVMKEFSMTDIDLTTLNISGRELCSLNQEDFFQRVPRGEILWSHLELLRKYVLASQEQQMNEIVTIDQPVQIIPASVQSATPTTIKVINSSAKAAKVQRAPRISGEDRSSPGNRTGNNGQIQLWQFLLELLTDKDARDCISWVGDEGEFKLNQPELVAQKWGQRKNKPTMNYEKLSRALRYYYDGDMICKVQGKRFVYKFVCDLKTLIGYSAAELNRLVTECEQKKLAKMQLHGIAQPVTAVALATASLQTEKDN
# Method in brief: as §1
# ERG = molecular target: T4, ERG (Homo sapiens, UniProt P11308 1-479); details: protein: recombinant; tags: N-terminal GST; dsDNA, one strand shown
# T4 sequence: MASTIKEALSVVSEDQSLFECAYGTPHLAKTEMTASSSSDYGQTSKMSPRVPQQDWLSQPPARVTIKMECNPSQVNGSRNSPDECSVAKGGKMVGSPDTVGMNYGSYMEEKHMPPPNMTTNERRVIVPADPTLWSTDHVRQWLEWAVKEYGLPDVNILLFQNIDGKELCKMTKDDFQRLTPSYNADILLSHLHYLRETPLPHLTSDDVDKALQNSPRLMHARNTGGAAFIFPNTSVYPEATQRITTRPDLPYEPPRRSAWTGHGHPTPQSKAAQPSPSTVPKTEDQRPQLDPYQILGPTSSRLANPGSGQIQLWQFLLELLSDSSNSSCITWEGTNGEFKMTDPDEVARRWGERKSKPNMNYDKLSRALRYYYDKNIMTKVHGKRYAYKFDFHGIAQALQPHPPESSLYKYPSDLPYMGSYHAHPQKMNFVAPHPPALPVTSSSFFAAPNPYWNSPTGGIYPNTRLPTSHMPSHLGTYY
# Method in brief: as §1
# ELF1 = ELF1 (Homo sapiens, UniProt P32519 1-619); details: protein: recombinant; tags: N-terminal GST; dsDNA, one strand shown
# Method in brief: as §1
# EHF = molecular target: T5, EHF (Homo sapiens, UniProt Q9NZC4 1-300); details: protein: recombinant; tags: N-terminal GST; dsDNA, one strand shown
# T5 sequence: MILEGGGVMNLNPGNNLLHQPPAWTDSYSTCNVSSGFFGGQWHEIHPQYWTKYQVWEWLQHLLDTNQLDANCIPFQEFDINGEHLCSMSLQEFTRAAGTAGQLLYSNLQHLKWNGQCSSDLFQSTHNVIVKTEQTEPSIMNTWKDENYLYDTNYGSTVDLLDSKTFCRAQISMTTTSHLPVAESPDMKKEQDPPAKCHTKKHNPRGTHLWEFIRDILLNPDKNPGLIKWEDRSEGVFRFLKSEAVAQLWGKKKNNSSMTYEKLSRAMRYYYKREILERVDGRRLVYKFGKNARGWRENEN
# Method in brief: as §1
# SPI1 = SPI1 (Homo sapiens, UniProt P17947 1-270); details: protein: recombinant; tags: N-terminal GST; dsDNA, one strand shown
# Method in brief: as §1
# SPIB = SPIB (Homo sapiens, UniProt Q01892 1-262); details: protein: recombinant; tags: N-terminal GST; dsDNA, one strand shown
# Method in brief: as §1
# ELK3 = molecular target: T6, ELK3 (Homo sapiens, UniProt P41970 1-407); details: protein: recombinant; tags: N-terminal GST; dsDNA, one strand shown
# T6 sequence: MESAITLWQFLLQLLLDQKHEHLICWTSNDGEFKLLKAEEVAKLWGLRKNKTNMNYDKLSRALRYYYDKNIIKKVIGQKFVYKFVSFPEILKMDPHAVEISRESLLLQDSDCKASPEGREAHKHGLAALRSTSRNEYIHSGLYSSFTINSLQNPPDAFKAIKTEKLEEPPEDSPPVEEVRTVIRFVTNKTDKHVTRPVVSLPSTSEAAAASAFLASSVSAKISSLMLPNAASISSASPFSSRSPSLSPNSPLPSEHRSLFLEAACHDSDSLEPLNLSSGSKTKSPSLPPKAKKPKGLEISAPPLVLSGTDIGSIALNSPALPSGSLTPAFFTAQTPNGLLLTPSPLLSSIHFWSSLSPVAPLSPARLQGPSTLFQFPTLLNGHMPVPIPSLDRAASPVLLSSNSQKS
# Method in brief: as §1
# FEV = molecular target: T7, FEV (Homo sapiens, UniProt Q99581 1-238); details: protein: recombinant; tags: N-terminal GST; dsDNA, one strand shown
# T7 sequence: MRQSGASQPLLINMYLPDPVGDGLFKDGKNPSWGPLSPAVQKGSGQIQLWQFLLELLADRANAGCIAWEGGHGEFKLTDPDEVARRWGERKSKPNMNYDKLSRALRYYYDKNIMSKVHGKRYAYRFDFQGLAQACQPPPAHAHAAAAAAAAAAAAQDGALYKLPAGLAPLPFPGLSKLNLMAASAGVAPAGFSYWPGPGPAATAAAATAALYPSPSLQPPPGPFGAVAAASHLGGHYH
# Method in brief: as §1
# ETV5 = ETV5 (Homo sapiens, UniProt P41161 1-510); details: protein: recombinant; tags: N-terminal GST; dsDNA, one strand shown
# Method in brief: as §1
# HSF1 = HSF1 (Homo sapiens, UniProt Q00613 1-529); details: protein: recombinant; tags: N-terminal GST; chain copies: 3; dsDNA, one strand shown
# Method in brief: as §1
# SPIC = molecular target: T8, SPIC (Homo sapiens, UniProt Q8N5J4 1-248); details: protein: recombinant; tags: N-terminal GST; dsDNA, one strand shown
# T8 sequence: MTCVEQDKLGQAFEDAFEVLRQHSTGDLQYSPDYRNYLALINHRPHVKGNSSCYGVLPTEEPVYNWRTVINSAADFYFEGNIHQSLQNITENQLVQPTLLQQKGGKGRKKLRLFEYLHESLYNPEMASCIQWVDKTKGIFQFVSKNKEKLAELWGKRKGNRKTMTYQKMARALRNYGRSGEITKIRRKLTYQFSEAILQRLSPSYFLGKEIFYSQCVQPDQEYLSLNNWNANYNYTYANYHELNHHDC
# Method in brief: as §1
# ELF4 = ELF4 (Homo sapiens, UniProt Q99607 1-663); details: protein: recombinant; tags: N-terminal GST; dsDNA, one strand shown
# Method in brief: as §1
# ELK4 = molecular target: T9, ELK4 (Homo sapiens, UniProt P28324-2 1-405); details: protein: recombinant; tags: N-terminal GST; dsDNA, one strand shown
# T9 sequence: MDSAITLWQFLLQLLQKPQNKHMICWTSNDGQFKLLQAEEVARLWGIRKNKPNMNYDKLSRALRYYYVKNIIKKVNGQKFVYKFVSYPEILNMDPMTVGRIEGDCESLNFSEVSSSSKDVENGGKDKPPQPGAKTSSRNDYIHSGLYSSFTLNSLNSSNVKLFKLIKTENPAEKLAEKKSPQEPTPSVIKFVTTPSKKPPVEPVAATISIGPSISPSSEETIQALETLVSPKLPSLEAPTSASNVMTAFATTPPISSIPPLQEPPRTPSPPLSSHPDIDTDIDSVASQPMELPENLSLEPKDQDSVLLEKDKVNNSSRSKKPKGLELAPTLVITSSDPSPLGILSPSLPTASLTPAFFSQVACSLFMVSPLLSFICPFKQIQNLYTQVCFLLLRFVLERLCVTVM
# Method in brief: as §1
# ETV2 = molecular target: T10, ETV2 (Homo sapiens, UniProt O00321 1-342); details: protein: recombinant; tags: N-terminal GST; dsDNA, one strand shown
# T10 sequence: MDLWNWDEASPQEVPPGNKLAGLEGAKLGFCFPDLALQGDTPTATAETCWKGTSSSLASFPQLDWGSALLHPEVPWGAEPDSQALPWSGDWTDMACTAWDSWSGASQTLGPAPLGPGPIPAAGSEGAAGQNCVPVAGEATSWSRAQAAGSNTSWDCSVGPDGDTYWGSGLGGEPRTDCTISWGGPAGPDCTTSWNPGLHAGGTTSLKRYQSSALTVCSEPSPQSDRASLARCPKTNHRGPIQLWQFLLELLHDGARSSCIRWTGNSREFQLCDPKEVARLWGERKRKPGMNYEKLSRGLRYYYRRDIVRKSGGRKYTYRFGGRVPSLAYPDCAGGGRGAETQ
# Method in brief: as §1
# ELF3 = molecular target: T11, ELF3 (Homo sapiens, UniProt P78545 1-371); details: protein: recombinant; tags: N-terminal GST; dsDNA, one strand shown
# T11 sequence: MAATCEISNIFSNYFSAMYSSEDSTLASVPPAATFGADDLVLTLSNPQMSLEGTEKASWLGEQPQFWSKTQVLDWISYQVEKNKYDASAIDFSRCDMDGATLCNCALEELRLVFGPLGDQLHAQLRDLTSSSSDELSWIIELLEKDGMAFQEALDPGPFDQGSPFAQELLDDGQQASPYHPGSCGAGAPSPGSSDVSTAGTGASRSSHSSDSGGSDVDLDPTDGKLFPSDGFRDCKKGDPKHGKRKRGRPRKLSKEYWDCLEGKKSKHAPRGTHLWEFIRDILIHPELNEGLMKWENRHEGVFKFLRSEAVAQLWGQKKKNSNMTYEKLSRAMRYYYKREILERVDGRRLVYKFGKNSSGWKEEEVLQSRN
# Method in brief: as §1
# CRX = CRX (Homo sapiens, UniProt O43186 1-299); details: protein: recombinant; tags: N-terminal GST; dsDNA, one strand shown
# Method in brief: as §1
# ETV1 = ETV1 (Homo sapiens, UniProt P50549 1-477); details: protein: recombinant; tags: N-terminal GST; dsDNA, one strand shown
# Method in brief: as §1
# Sequence of CRX (O43186 whole entry): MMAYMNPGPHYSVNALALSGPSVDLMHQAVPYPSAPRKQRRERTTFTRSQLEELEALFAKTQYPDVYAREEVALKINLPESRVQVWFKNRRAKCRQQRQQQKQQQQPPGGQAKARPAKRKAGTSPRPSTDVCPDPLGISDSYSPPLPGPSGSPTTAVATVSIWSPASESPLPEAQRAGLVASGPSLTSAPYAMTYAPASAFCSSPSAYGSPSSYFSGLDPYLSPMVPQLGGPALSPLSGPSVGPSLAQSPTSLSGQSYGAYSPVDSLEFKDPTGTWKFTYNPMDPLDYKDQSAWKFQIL
# Sequence of ETV5 (P41161 whole entry): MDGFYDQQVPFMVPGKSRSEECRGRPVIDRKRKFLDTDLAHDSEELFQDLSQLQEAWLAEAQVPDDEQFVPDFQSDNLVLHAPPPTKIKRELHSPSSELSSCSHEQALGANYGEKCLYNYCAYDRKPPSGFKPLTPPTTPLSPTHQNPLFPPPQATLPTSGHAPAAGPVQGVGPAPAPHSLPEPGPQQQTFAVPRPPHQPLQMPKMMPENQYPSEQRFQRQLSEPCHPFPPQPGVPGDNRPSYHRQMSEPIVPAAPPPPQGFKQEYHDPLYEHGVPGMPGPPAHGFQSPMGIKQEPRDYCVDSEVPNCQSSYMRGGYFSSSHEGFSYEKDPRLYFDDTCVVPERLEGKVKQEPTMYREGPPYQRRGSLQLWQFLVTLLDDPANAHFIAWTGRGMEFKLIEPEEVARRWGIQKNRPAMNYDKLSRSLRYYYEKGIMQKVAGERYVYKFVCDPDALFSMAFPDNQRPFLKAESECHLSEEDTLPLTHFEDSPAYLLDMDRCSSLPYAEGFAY
# Sequence of HSF1 (Q00613 whole entry): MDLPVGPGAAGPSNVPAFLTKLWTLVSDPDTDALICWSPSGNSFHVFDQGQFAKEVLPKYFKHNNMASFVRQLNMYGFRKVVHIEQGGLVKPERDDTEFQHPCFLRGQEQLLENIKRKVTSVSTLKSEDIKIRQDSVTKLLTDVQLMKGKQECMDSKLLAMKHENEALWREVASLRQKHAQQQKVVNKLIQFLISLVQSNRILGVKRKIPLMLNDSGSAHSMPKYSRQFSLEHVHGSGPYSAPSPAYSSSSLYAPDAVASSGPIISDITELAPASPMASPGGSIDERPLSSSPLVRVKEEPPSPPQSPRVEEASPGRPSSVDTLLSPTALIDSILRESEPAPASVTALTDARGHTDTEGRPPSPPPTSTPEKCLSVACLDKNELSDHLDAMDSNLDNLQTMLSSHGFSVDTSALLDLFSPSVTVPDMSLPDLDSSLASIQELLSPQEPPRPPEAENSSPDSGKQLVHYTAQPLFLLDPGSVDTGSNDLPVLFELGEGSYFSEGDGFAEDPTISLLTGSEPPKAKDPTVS
# Sequence of ELF4 (Q99607 whole entry): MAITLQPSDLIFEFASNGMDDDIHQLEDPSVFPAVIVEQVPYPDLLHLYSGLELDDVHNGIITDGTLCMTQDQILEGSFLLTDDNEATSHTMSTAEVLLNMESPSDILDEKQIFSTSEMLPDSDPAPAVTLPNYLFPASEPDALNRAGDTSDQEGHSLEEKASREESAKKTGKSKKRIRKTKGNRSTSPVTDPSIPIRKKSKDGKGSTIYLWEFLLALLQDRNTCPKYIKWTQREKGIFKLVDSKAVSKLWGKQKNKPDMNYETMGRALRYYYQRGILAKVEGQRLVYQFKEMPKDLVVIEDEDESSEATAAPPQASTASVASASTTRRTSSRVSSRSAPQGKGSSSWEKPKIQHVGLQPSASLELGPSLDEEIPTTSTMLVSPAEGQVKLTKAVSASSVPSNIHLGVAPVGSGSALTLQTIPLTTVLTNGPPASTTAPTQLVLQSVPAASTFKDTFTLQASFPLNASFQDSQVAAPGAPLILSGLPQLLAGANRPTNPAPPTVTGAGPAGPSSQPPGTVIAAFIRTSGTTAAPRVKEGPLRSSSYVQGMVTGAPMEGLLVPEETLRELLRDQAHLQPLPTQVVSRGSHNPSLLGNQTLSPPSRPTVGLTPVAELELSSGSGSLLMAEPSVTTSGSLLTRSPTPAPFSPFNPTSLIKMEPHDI
# Sequence of ETV1 (P50549 whole entry): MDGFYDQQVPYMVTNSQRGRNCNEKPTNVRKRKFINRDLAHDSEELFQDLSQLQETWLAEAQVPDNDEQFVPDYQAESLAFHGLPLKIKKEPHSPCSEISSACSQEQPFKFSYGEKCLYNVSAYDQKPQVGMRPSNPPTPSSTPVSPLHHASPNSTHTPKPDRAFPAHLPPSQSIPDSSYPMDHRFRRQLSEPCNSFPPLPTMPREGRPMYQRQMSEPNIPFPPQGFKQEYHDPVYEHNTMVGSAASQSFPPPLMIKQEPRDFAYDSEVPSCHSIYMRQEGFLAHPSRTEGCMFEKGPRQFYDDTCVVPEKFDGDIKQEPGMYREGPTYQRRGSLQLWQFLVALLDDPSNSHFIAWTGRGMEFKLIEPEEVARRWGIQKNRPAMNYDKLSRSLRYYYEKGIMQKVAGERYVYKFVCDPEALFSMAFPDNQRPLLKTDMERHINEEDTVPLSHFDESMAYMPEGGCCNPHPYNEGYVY
# Sequence of ELF1 (P32519 whole entry): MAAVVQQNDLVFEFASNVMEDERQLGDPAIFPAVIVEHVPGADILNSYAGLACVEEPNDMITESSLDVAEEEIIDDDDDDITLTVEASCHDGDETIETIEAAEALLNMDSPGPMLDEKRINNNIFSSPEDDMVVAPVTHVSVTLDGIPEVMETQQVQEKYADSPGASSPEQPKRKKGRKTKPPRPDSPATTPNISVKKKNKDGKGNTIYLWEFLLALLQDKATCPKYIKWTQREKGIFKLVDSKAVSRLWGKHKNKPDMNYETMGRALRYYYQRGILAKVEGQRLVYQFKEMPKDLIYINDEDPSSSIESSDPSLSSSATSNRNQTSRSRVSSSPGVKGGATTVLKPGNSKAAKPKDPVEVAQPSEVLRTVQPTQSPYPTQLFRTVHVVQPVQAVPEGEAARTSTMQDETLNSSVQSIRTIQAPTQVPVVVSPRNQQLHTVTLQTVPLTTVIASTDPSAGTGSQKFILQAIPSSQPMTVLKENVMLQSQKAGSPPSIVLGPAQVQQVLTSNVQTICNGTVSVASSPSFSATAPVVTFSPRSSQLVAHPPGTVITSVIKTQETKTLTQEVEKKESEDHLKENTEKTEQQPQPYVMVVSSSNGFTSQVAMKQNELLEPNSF
# Sequence of SPIB (Q01892 whole entry): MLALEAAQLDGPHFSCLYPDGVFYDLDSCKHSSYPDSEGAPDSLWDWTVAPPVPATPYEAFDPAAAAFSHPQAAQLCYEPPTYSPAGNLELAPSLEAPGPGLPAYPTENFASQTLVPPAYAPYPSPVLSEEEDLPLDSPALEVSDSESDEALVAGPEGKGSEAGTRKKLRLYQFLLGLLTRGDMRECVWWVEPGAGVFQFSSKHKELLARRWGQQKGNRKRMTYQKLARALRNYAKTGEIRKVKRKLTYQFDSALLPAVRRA
sequence,measurement,setting,value
TTCAGG,binding signal,FLI1,"1.2 fold enrichment (6-mer frequency, TF over GST control)"
same,binding signal,ELK1,"1.14 fold enrichment (6-mer frequency, TF over GST control)"
same,binding signal,GABPA,"1.15 fold enrichment (6-mer frequency, TF over GST control)"
same,binding signal,ERG,"1.12 fold enrichment (6-mer frequency, TF over GST control)"
same,binding signal,ELF1,"1.1 fold enrichment (6-mer frequency, TF over GST control)"
same,binding signal,EHF,"1.11 fold enrichment (6-mer frequency, TF over GST control)"
same,binding signal,SPI1,"1.22 fold enrichment (6-mer frequency, TF over GST control)"
same,binding signal,SPIB,"1.1 fold enrichment (6-mer frequency, TF over GST control)"
same,binding signal,ELK3,"1.09 fold enrichment (6-mer frequency, TF over GST control)"
same,binding signal,FEV,"1.05 fold enrichment (6-mer frequency, TF over GST control)"
same,binding signal,ETV5,"1.13 fold enrichment (6-mer frequency, TF over GST control)"
same,binding signal,HSF1,"1.22 fold enrichment (6-mer frequency, TF over GST control)"
same,binding signal,SPIC,"1.13 fold enrichment (6-mer frequency, TF over GST control)"
same,binding signal,ELF4,"1.11 fold enrichment (6-mer frequency, TF over GST control)"
same,binding signal,ELK4,"1.19 fold enrichment (6-mer frequency, TF over GST control)"
same,binding signal,ETV2,"1.14 fold enrichment (6-mer frequency, TF over GST control)"
same,binding signal,ELF3,"1.07 fold enrichment (6-mer frequency, TF over GST control)"
same,binding signal,CRX,"1.01 fold enrichment (6-mer frequency, TF over GST control)"
same,binding signal,ETV1,"1.15 fold enrichment (6-mer frequency, TF over GST control)"

# — PMC7862700, “An all-to-all approach to the identification of sequence-specific readers for epigenetic DNA modifications on cytosine”
